These results are taken from PubChem BioAssay AID2685 (National Center for Advancing Translational Sciences (NCATS), 2010).

Molecules are shown by their SMILES. Among all 320,000 compounds or so, about 2,100 (0.66%) were called active. Another 53% or so got no clear call; they are omitted. Calls follow the shape of the dose curve; as a rule, active = well fitted inhibition curve with a large enough effect in the signal ratio, with a control signal flat (not every such curve was filed as active); inconclusive = small, poorly fitted or top-dose-only effect, or effect the other way, or a change in a side signal; inactive = flat fitted curve, though single readings scatter; the % refers to the signal ratio. The entries come from a sample that favours actives as a whole.
Potency is read from the fitted curve at half-maximal effect.

This assay is described as follows: qHTS Assay for Lipid Storage Modulators in Drosophila S3 Cells.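 As to cell number change: cells counted by Cell Tracker Red CMTPX staining in the red channel.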 As to lipid storage change, negative = inhibition: % is scaled to controls: 0 for no effect and ±100 for the full control effect. The following applies: BODIPY lipid droplet fluorescence, 18-24 h, cells fed with added oleic acid; cell number change: measured here: cell count max response; series mostly up to 46.1 µM; lipid storage change, negative = inhibition: at the top concentration. From the text:
NIH Molecular Libraries Probe Production Centers Network [MLPCN] NIH Chemical Genomics Center [NCGC] MLPCN Grant: 1 R03 MH085686-01 Assay Submitter (PI): Beller, Mathias; Max-Planck-Institut fur Biophysikalische Chemie NCGC Assay Overview: Storing lipids as a reservoir for energy or the anabolism of elementary metabolites is a common feature of probably all cells and is conserved from bacteria to humans. The universal cellular lipid storage organelle is the so-called lipid storage droplet (LD). Although ubiquitous, LDs share a simple structure composed of a hydrophobic core that harbors the storage lipids, which is shielded by a droplet-specific phospholipid monolayer to which proteins are attached. The current model of LD biogenesis involves an incorporation of the lipid core into the membrane leaflets of the endoplasmic reticulum (ER) followed by a subsequent budding-like maturation of a LD, which ultimately pinches off. Once released, LD volume can increase by localized lipogenesis or fusion of existing droplet. Storage lipids are re-mobilized enzymatically by lipase activity. Lipase regulation in the adipocyte is heavily studied and involves multiple components including catecholamine signaling, the LD-associated proteins Perilipin and comparative gene identification (CGI-58) and at least two lipases named hormone sensitive lipase (HSL) and adipocyte triglyceride lipase (ATGL). LD regulation outside of the adipocyte is poorly understood and only few components are known. However, there is an urgent need to learn more about ectopic fat depots as mislocalized storage of lipids, for example in the liver or muscle, is an eminent health problem associated with insulin resistance or the metabolic syndrome. We developed a laser-scanning cytometer assay to enable 1,536-well screening and combined the results of the small molecules screen with an RNAi database based on lipid storage.
Triacsin C (Sigma-Aldrich T-4540), an inhibitor of long-chain fatty acyl CoA synthetase that blocks synthesis of triglycerides, was used as a positive control for lipid under-storage. A total of 23 nL of compound solution of different concentrations were transferred to the assay plates using a Kalypsys pin tool equipped with a 1,536-pin array containing 10-nL slotted pins (FP1S10, 0.457-mm diameter, 50.8 mm long; V&P Scientific). One microliter of oleic acid (400 uM) was added, and the plate was lidded with stainless steel rubber gasket lined lids containing pinholes. […] Fluorescence was detected by excitation of the fluorophores with a 488-nm laser on an Acumen Explorer (TTP Lab Tech). The total intensity in channel 2 (500-530 nm) reflected lipid droplet accumulation. Cells were detected using channel 3 (575-640 nm) with 5-um width and 100-um depth filters. The ratio of the number of objects in PMT channel 2 over the number of objects in PMT channel 3 was also calculated. Percent activity was computed relative to an internal control (100% inhibited lipid droplet deposition due to the presence of 20 uM Triacsin C), which was added to 32 wells/plate.
On the technique in general: Quantitative high-throughput screening tests each substance at several concentrations.
Turning to `CC(C)(C)Nc1c(-c2ccc(O)cc2)nc2ccc(Cl)cn12`, the “lipid storage change, negative = inhibition” value was -6.34% (inactive) and the cell number change was found to be 20.8%.
For `COc1nc2ccccc2nc1CCC(=O)O` the same measures were -2.96% (inactive) and -4.36%.
Regarding `CC(=O)c1c(C)[nH]c(C(=O)COC(=O)CN(C)S(=O)(=O)c2ccc(Cl)cc2)c1C`, the Potency was 5.8 µM (active).
Regarding `COc1ccc(CNC(=O)C(c2cccc(C)c2)N(C(=O)c2csnn2)C2CC2)cc1` (centres undefined), the Potency is 2.06 µM (active) and the cell number change was 16.2%.
For the compound `CC(C(=O)NCc1ccc2c(c1)OCO2)N(c1ccccc1)S(C)(=O)=O` (centres undefined), the “lipid storage change, negative = inhibition” value is 6.83% (inactive) and the cell number change was 7.31%.
Consider `Cc1ccc(NS(=O)(=O)c2ccc(NC(=O)C3CCCO3)cc2)cc1` (centres undefined), for which the “lipid storage change, negative = inhibition” value is -28% (inactive) and the cell number change is -28.7%.
For `CCOc1ccc(S(=O)(=O)N2CCCC(C(=O)N3CCOCC3)C2)cc1Cl` (centres undefined), the call was inactive and the cell number change is 16.4%.
As for `CC1CN(C(=O)COC(=O)c2cc(Cl)ccc2Cl)CC(C)O1` (centres undefined), the “lipid storage change, negative = inhibition” value was -9.51% (inactive) and the cell number change was -5.44%.
Turning to `COc1ccccc1CCNC(=O)c1cc(-c2ccncc2)nc2ccc(Br)cc12`, the “lipid storage change, negative = inhibition” value is -8.45% (inactive) and the cell number change is -14.5%.
Take `CC(=O)c1c(C)[nH]c(C(=O)Nc2ccccn2)c1C`: the Potency was 29.1 µM (active) and the cell number change is -7.6%.
On to `CCN(CC(=O)NCc1ccc(F)cc1)C(=O)c1cccnc1SC`, for which the “lipid storage change, negative = inhibition” value was 22.9% (inactive) and the cell number change amounted to 23.4%.
Regarding `O=C(Nc1cccc(Br)c1)c1ccc(CSc2ccccc2)cc1`, the “lipid storage change, negative = inhibition” value was -18.6% (inactive) and the cell number change came to -13.3%.
Consider `Cc1nc(Cl)sc1C(=O)Nc1ccc(C(C)(C)C)cc1`, for which the Potency is 7.31 µM (active) and the cell number change was 1.1%.
On to `O=C(/C=C/c1cccs1)Nc1nc(-c2ccccc2)cs1`, for which the “lipid storage change, negative = inhibition” value was 24.3% (inactive).
Still for that read-out and setting: to `Cc1ccc(C(=O)N2CCN(c3ccc(NC(=O)c4ccc5c(c4)OCCO5)cc3)CC2)cc1` belongs 0.0275% (inactive).
Take `O=S(=O)(Nc1cccc(Cl)c1)c1ccc(-n2cccn2)cc1`: the compound was called inactive.
On to `CC[n+]1c(/C=C/C=C/N(C(C)=O)c2ccccc2)sc2ccccc21`, for which the “lipid storage change, negative = inhibition” value was -11.3% (inactive) and the cell number change was 10.1%.
Take `CCCCCC(=O)Nc1cc(S(=O)(=O)N2CCCCC2)ccc1N1CCOCC1`: the “lipid storage change, negative = inhibition” value was -20.9% (inactive) and the cell number change is -1.56%.
As for `COc1ccc(C(=O)NCCOc2cccc(OC)c2)cc1`, the “lipid storage change, negative = inhibition” value is 14.8% (inactive) and the cell number change stood at 26.7%.
As to `O=C1Nc2ccccc2N(O)N1c1cc(-c2cccc(Cl)c2)no1`, the result was inactive.
Regarding `O=S(=O)(c1ccccc1)c1nnn2c1nc(NC1CCN(Cc3ccccc3)CC1)c1cc(Cl)ccc12`, the Potency is 18.4 µM (active) and the cell number change is -5.44%.
As to `COc1ccccc1NC(=O)Nc1c(C)nn(C)c1C`, the “lipid storage change, negative = inhibition” value was 4.48% (inactive) and the cell number change is 22.1%.
`Cc1ccc(NC2OC(CO)C(O)C(O)C2O)cc1` (centres undefined): the compound was called inactive and the cell number change was -12.8%.
On to `CN(Cc1c(C(=O)N/N=C/c2ccccc2)nnn1-c1nonc1N)c1ccccc1`, for which the Potency was 4.61 µM (active) and the cell number change turned out to be -11.2%.
Consider `COc1ccc(C(C)=O)cc1COC(=O)c1cccnc1Cl`, for which the “lipid storage change, negative = inhibition” value is -19.8% (inactive) and the cell number change stood at 20.9%.
For `CC(Sc1ccccc1)C(=O)N1CCN(S(=O)(=O)c2cccc(Br)c2)CC1` (centres undefined), the outcome was inactive.
For `CCN(CC)C(=O)c1oc2ccc(S(=O)(=O)N3CC(C)CC(C)C3)cc2c1C` (centres undefined), the Potency is 0.58 µM (active) and the cell number change turned out to be 13.1%.
Turning to `O=C(NCc1n[nH]c(=S)n1-c1ccccc1)c1ccc(S(=O)(=O)N2CCCCC2)cc1`, the “lipid storage change, negative = inhibition” value is -0.121% (inactive).
For the compound `COc1nn(CC(=O)N2N=C(C)CC2(O)C(F)F)cc1[N+](=O)[O-]` (centres undefined), the result was inactive and the cell number change was 5.87%.
For `NS(=O)(=O)c1ccc(NC(=S)NC(=O)c2cccs2)cc1`, the “lipid storage change, negative = inhibition” value is -5.53% (inactive) and the cell number change is -5.36%.
For `Cc1ccc(CN2C(=O)/C(=C3\SC(N4CCOCC4)=NC3=O)c3cc(Br)ccc32)cc1`, the call was inactive and the cell number change is 15.8%.
As to `Cc1ccc2nc3c(cc(C(=O)NCc4ccco4)c(=N)n3Cc3ccco3)c(=O)n2c1`, the “lipid storage change, negative = inhibition” value was -7.54% (inactive) and the cell number change was -5.34%.
Take `COc1ccccc1NC(=S)NC1CCCCC1`: the “lipid storage change, negative = inhibition” value was -1.18% (inactive) and the cell number change was found to be 22.1%.
With `O=S(=O)(c1cccs1)N1CCC(Cc2ccccc2)CC1`, the compound was classed as inactive and the cell number change was -12%.
Regarding `OCCN(Cc1ccccc1)CC1CC2C=CC1C2` (centres undefined), the Potency was 29.1 µM (active) and the cell number change is 0.638%.
Regarding `COc1cccc2cc(C(=O)Oc3ccccc3)c(=O)oc12`, the outcome was inactive and the cell number change is -11.3%.
Regarding `Cc1csc(NC(=O)CSc2ncnc3ccccc23)n1`, the “lipid storage change, negative = inhibition” value is 25.2% (inactive) and the cell number change was -0.862%.
Regarding `COc1ccc(OCC(=O)Nc2ccc(NC(=O)c3cccs3)c(OC)c2)cc1`, the “lipid storage change, negative = inhibition” value was -5.31% (inactive) and the cell number change turned out to be 10.8%.
The like results for `Cc1ccc(CNC(=O)c2ccc(N3CCC4(CC3)CC(c3cccc(Br)c3)=NO4)c(NC(=O)c3ccco3)c2)cc1` were, in that order, -0.741% (inactive) and -15.2%.
For `CCc1c(C)sc(NC(=O)Cc2ccccc2OC)c1C(=O)N1CCOCC1`, the result was inactive and the cell number change is -8.21%.
`CCNC(=O)CC1SC(=Nc2ccccc2C)N(C)C1=O` (centres undefined): the “lipid storage change, negative = inhibition” value was 1.25% (inactive) and the cell number change was 12.4%.
In the case of `Cc1nc2ccccc2n1CSc1ccccc1`, the “lipid storage change, negative = inhibition” value is 5.97% (inactive) and the cell number change was 7.45%.
On to `Cc1nnc(SCC(=O)NNC(=O)c2ccccc2)n1-c1ccccc1`, for which the compound was called inactive.
Turning to `Cc1ccc(OCCC(=O)OCC(=O)Nc2ccc(Cl)cn2)cc1`, the “lipid storage change, negative = inhibition” value was 6.81% (inactive) and the cell number change came to -15.3%.
The like results for `CN(CC1CCCO1)S(=O)(=O)c1ccc(C(=O)Nc2ccc3c(c2)OCO3)cc1` (centres undefined) were, in that order, 11.3% (inactive) and 16.6%.
Take `COc1ccc(-c2nc3c(n2O)CCC/C3=N\O)cc1`: the Potency is 4.61 µM (active) and the cell number change was 4.07%.
